Reference: PubChem BioAssay AID1851 (National Center for Advancing Translational Sciences (NCATS), 2009)
The whole screen tested about 16,000 compounds, of which about 5,700 (36%) were called active. About 24% were inconclusive and are not listed. The list shows a part of the results. Values without a mark were called inactive. The call rests on the fitted dose curve; in most records, active means well fitted curve in the direction sought with a large enough effect; inconclusive means small, poorly fitted or top-dose-only effect, or effect the other way; inactive means no such curve, though single readings can be large or run the other way.
On the % scale 0 is the no-effect control and ±100 the full control effect.

What follows are compounds tested against Cytochrome P450 1A2 (Homo sapiens) (UniProt P05177) (assay: Cytochrome panel assay with activity outcomes). Conditions: recombinant CYP, pro-luciferin dealkylation, luminescence, p450-cyp1a2; series mostly up to 57.1 µM; activity, negative = inhibition: at the top concentration.
Sequence of Cytochrome P450 1A2 (Homo sapiens) (P05177 whole entry, looked up): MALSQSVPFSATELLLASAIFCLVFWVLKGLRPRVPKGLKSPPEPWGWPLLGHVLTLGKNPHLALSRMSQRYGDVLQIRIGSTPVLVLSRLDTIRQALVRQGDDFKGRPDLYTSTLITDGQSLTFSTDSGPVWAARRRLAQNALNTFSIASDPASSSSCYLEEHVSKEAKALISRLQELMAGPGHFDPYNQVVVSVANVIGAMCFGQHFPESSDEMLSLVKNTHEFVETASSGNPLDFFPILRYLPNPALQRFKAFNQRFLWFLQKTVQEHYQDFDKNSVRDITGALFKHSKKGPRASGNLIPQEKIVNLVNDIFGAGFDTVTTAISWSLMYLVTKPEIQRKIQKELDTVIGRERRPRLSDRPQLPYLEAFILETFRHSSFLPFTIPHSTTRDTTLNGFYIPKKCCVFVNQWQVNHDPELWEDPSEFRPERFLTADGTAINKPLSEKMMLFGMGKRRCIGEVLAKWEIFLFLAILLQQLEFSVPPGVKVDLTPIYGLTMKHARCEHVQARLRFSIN
With `COc1cccc(-c2ccc3ncnc(NCc4ccc(OC)cc4OC)c3c2)c1` the AC50 was 2.51 µM (active).
With `COc1ccccc1OCCN1C(=O)S/C(=C\c2ccco2)C1=O` the AC50 was 14.1 µM (active).
`COC(=O)C1=C(N)Oc2cc(C)n(CC3CCCO3)c(=O)c2C1c1ccccc1OC` (centres undefined) was tested, and the “activity, negative = inhibition” value was -25.1%.
With `O=C(NCCN1CCOCC1)c1nn2c(c1Cl)NC(c1ccccc1)CC2C(F)(F)F` (centres undefined) the “activity, negative = inhibition” value was 0.473%.
`COc1cc(COc2cc(N)c(Cl)cc2C(=O)CCC2CCN(CCNS(C)(=O)=O)CC2)cc(OC)c1` was tested, and the “activity, negative = inhibition” value was -11.5%.
`CCCc1c(O)c2ccccc2n(-c2ccccc2)c1=O` was tested, and the AC50 was 14.1 µM (active).
In the case of `COc1cccc(-c2nccc(N(C)Cc3ccco3)n2)c1`, the AC50 is reported as 0.631 µM (active).
For `COc1ccccc1OCCCOc1ccc([N+](=O)[O-])cc1Cl`, the AC50 was 2 µM (active).
With `COCCCNC(=O)CCC(=O)Nc1ccc2nc(N3CCOCC3)cc(C)c2c1` the “activity, negative = inhibition” value was -26.8%.
With `O=c1c(-c2cccc(Cl)c2)nc2cncnc2n1C1CC1` the AC50 was 0.631 µM (active).
Work on `CN[C@@H]1[C@H](O[C@H]2[C@@H](O[C@@H]3[C@@H](O)[C@@H](O)[C@@H](N=C(N)N)[C@@H](O)[C@@H]3N=C(N)N)O[C@@H](C)[C@]2(O)CO)O[C@H](CO)[C@@H](O)[C@@H]1O` yielded an activity, negative = inhibition of -4.23% [at 25.6 µM].
In the case of `O=C(NCC1CCCO1)C(c1cccnc1)N(C(=O)Cc1cccs1)c1ccccc1` (centres undefined), the AC50 is reported as 12.6 µM (active).
`CCCOC(=O)c1ccc(NC(=O)c2cn(CC)c3nc(C)ccc3c2=O)cc1` was tested, and the “activity, negative = inhibition” value was -22.5%.
In the case of `COc1ccc2[nH]cc(CCNc3cc(-c4ccccc4C(F)(F)F)ncn3)c2c1`, the AC50 is reported as 10 µM (active).
For `CN=C1N[C@H](c2ccccc2)N(c2ccccc2)S1`, the AC50 was 1.26 µM (active).
`CCCc1nnc(NC(=O)CN2C(=O)C3C4C=CC(C4)C3C2=O)s1` (centres undefined) was tested, and the “activity, negative = inhibition” value was -24.4%.
`CC(=O)C1=NOC(CNC(=O)c2c(-c3ccccc3Cl)noc2C)C1` (centres undefined) was tested, and the “activity, negative = inhibition” value was 4.12%.
In the case of `CCC/C=C(\CCC)C(NP(=O)(c1ccccc1)c1ccccc1)c1ccc(C(F)(F)F)cc1` (centres undefined), the “activity, negative = inhibition” value is reported as -7.24%.
For `Cc1ccc(Nc2nc(-c3c(C)nc4ncccn34)cs2)cc1`, the AC50 was 3.16 µM (active).
`CCn1c(CNC(=O)COc2ccc(C(C)C)cc2)nnc1SCC(=O)Nc1cc(F)ccc1C` was tested, and the “activity, negative = inhibition” value was -7%.
In the case of `O=C(CCN1CCN(CC(=O)Nc2ccccc2Cl)CC1)Nc1ccccc1F`, the “activity, negative = inhibition” value is reported as -0.462%.
With `Cc1onc(-c2ccccc2Cl)c1C(=O)NCC(=O)O` the “activity, negative = inhibition” value was -11.5%.
`COc1cccc2cc3c(=O)oc4ccccc4c3nc12` was tested, and the AC50 was 0.0891 µM (active).
With `COc1cccc(NC(=O)CSc2nnc(CN3CCOCC3)n2C)c1` the “activity, negative = inhibition” value was -3.9%.
In the case of `CCC(=O)Nc1ccc(C(=O)CSc2nnc(-c3ccc(O)cc3)n2CC2CCCO2)cc1OC` (centres undefined), the “activity, negative = inhibition” value is reported as -23.1%.
For `C[N+]1(C)CCC(=C(c2ccccc2)c2ccccc2)CC1`, the activity, negative = inhibition was -2.16% [at 25.6 µM].
For `O=C(CSCc1cccc(Cl)c1)NCc1ccc2c(c1)OCO2`, the AC50 was 3.16 µM (active).
In the case of `CCOc1ccc(Cl)cc1CNCCNCC(C)O` (centres undefined), the AC50 is reported as 12.6 µM (active).
For `O=C(CSCc1ccccc1Cl)NN1C(=O)c2ccccc2C1=O`, the AC50 was 14.1 µM (active).
`O=C(O)CN=C1NC2(CCCC2)Cc2ccccc21` was tested, and the “activity, negative = inhibition” value was 3.63%.
`COc1ccc(NS(=O)(=O)c2cc(-c3nnnn3C)ccc2OC)cc1` was tested, and the “activity, negative = inhibition” value was -12%.
With `C=CC[C@H](N)C(=O)O` the “activity, negative = inhibition” value was -2.54%.
In the case of `Cc1ccc(N=CC2=C(O)CC(c3ccco3)CC2=O)cc1` (centres undefined), the AC50 is reported as 25.1 µM (active).
For `c1ccc2c(N3CCOCC3)nc(-c3ccoc3)nc2c1`, the AC50 was 1.26 µM (active).
For `CCNc1ncc2nc(-c3cc(F)cc(F)c3)c(=O)n(C)c2n1`, the AC50 was 2 µM (active).
In the case of `CN(Cc1ccco1)c1ncnc2ccc(-c3ccccc3C(F)(F)F)cc12`, the AC50 is reported as 5.01 µM (active).
With `CS(=O)(=O)N(Cc1cc2ccccc2[nH]c1=O)C1CCCCC1` the “activity, negative = inhibition” value was -15%.
In the case of `CC(=O)Nc1ccc(NCN2C(=O)C3C4CCC(C4)C3C2=O)cc1` (centres undefined), the “activity, negative = inhibition” value is reported as 10.1%.
With `O=C(NC1CCCC1)C(c1ccc(F)cc1)N(Cc1ccc(F)cc1)C(=O)c1ccn[nH]1` (centres undefined) the “activity, negative = inhibition” value was -5.3%.
In the case of `CC(C)(C)Cn1nc(-c2ccc(Cl)cc2)c2c(N)ncnc21`, the AC50 is reported as 0.158 µM (active).
For `CCc1ccc(N2C(=O)c3ccc4c5c(ccc(c35)C2=O)CC4)cc1`, the AC50 was 4.47 µM (active).
With `CCNC(=O)C1CC(=O)OC12CCCCC2` (centres undefined) the “activity, negative = inhibition” value was 14.9%.
With `COc1cccc(CNC(=O)C2CCN(S(=O)(=O)N3CCCCC3)CC2)c1` the “activity, negative = inhibition” value was -8.64%.
With `N#CCCn1c(=O)c(CCc2ccccc2)nc2cnc(Nc3ccccc3)nc21` the “activity, negative = inhibition” value was -7.24%.
In the case of `CN(C)c1cc[n+](CC(=O)Nc2cc(C(F)(F)F)ccc2Cl)cc1`, the “activity, negative = inhibition” value is reported as -18.9%.
With `CCCOc1ccc(/C=C/C(=O)Nc2ccc([N+](=O)[O-])cc2C)cc1` the “activity, negative = inhibition” value was -11.5%.
In the case of `COc1ccc(C(=O)N/C(=C/c2cccs2)C(=O)NCCCn2ccnc2)cc1OC`, the “activity, negative = inhibition” value is reported as -12.2%.
`COc1ccc(NC(=O)c2ncn[nH]2)cc1` was tested, and the AC50 was 11.2 µM (active).
With `CCOc1ccc(NCc2nnc(SCc3ccccc3Cl)n2-c2ccccc2)cc1` the AC50 was 7.08 µM (active).
With `O=C(c1cnc(N2CCN(c3ncccn3)CC2)c2ccccc12)N1CCN(c2ncccn2)CC1` the “activity, negative = inhibition” value was -27.3%.
For `CCCCN(C(=O)Nc1ccc(OCC)cc1)C1CCN(C(C)=O)CC1`, the “activity, negative = inhibition” value was -6.11%.
For `O=C(CSc1nc2ccccc2s1)NNC(=S)Nc1ccc(Br)cc1`, the AC50 was 5.01 µM (active).
With `COc1ccc(S(=O)(=O)NCCC(=O)NC(C)c2ccccc2)cc1` (centres undefined) the “activity, negative = inhibition” value was -12.5%.
For `O=C(O)CCSC1=NCCN1`, the activity, negative = inhibition was -7.93% [at 11.4 µM].
Work on `OCCN(CCO)c1ncnc2nc[nH]c12` yielded an activity, negative = inhibition of -9.2% [at 11.4 µM].
In the case of `COc1ccc(CNCCc2ccccc2)cc1OCC(N)=O`, the “activity, negative = inhibition” value is reported as -6.42%.
`CCOC(=O)[C@H](N)/C=C(\C)CP(=O)(O)O` was tested, and the “activity, negative = inhibition” value was -17.3%.
With `CCn1c(COc2ccc(OC)cc2)nc2ccccc21` the AC50 was 14.1 µM (active).
For `O=S(=O)(Cc1cc(Oc2ccccc2)nc(-c2ccccc2)n1)c1ccccc1`, the AC50 was 0.708 µM (active).
`C(=N\n1cnnc1)/c1cccn1-c1ccccc1` was tested, and the AC50 was 8.91 µM (active).
For `O=c1c2ccc(Cl)cc2nc(-c2cccc(C(F)(F)F)c2)n1O`, the AC50 was 1.26 µM (active).
For `CC(O)CN(CCC(N)=O)CCC(N)=O` (centres undefined), the “activity, negative = inhibition” value was 6.43%.
In the case of `Cc1nc2ccccn2c1C(=O)N/N=C/c1ccccc1[N+](=O)[O-]`, the AC50 is reported as 15.8 µM (active).
In the case of `CCn1c(=O)cc(SCC(=O)Nc2cc(OC)c(OC)c(OC)c2)c2ccccc21`, the “activity, negative = inhibition” value is reported as -28.7%.
